Assay in all cases: NCI-60 one-dose screen, 48 h (100 = growth as untreated, 0 = no growth, -100 = all killed)
What all share (conditions): 10 µM unless noted

The subject of experiment [1] is DU-145 prostate.
Experiment [2] has as its system K-562 leukemia.
Experiment [3] deals with MALME-3M melanoma.
Experiment [4] concerns MDA-MB-231 breast.
Experiment [5] deals with RXF 393 renal.
Experiment [6] concerns SF-268 CNS.
Experiment [7] has as its system SF-295 CNS.
The subject of experiment [8] is SF-539 CNS.
Experiment [9] has as its system UACC-257 melanoma.
Experiment [10] concerns M14 melanoma.
Experiment [11] concerns HCT-15 colon.
In experiment [12] the test system is HT29 colon.
The subject of experiment [13] is SNB-75 CNS.
Experiment [14] concerns SNB-19 CNS.
Experiment [15] concerns U251 CNS.
The subject of experiment [16] is PC-3 prostate.
Experiment [17] deals with SK-MEL-5 melanoma.
The subject of experiment [18] is UACC-62 melanoma.
Experiment [19] relates to LOX IMVI melanoma.
Experiment [20] deals with SK-MEL-28 melanoma.

The structures appear in SMILES notation. About 83,000 compounds went through this panel and 20% of them were active in at least one assay; those are over-represented in the sample as a whole.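 How to read the values: 0–100, growth inhibition (40 = 60% inhibited); 0, no net growth; -100 to 0, cell death (-40 = 40% of starting cells died; -100 = all dead).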 Values without a mark were called inactive. The source made the active and inactive calls. How the source made its calls: active means growth percent below 10; inactive means the rest.

7 compounds from PubChem BioAssay (NCI) can be followed below.

With `O=C1Nc2ccccc2/C1=C\c1c[nH]c2ccc(Br)cc12`, the growth was 89.7% in [1]; 74.2% in experiment [2]; 89.8% in [3]; 67% in experiment [4]; 25.4% in experiment [5]; 62.2% in [6]. Also, the growth in experiment [7] was 109%; in experiment [8], 83.1%; in experiment [9], 80.1%; in experiment [10], 84.5%; in experiment [11], 48.7%; in experiment [12], 86.7%. Besides, the growth in experiment [13] is 56.1%; in experiment [14], 88.6%; in experiment [15], 85%; in experiment [16] it was 70.8%; in [17], 35.4%; in [18], 80.1%. Also, the growth in experiment [19] was 50.6%; in [20], 72.7%.
With `CCN1CCN(CC(=O)Nc2ccc(-c3cn4c(n3)sc3cc(Oc5ccnc(C(=O)NC)c5)ccc34)cc2)CC1`, the growth in experiment [1] was 105%; in experiment [2], -11.1% (active); in experiment [3] it was 87.7%; in [4], 85.1%; in experiment [5], 69.2%; in [6] it was 87.2%. The growth was 65.4% in experiment [7]; 65.4% in experiment [8]; 96.2% in [9]; 73.8% in [10]; 77.3% in experiment [11]; -21.8% (active) in [12]. Also, the growth in experiment [13] was 82.9%; in experiment [14], 98.6%; in experiment [15], 64.8%; in [16], 65.8%; in experiment [17] it was 88.3%; in [18] it was 66.9%. In addition, the growth in experiment [19] was -80.4% (active); in experiment [20] it was 74.6%.
Turning to `CCN(CC)c1ccc(CNc2cc(C)nc3ccccc23)cc1`, the growth in [1] was 77.8%; in [2] it was 31%; in experiment [3], 69.8%; in experiment [4], 66.6%; in [5] it was 68.8%; in experiment [6] it was 87.7%. For the same compound, the growth in experiment [7] is 50.9%; in [8], 74.7%; in experiment [9], 62.5%; in experiment [10], 64.8%; in experiment [11], 69.6%; in experiment [12], 43.3%. Besides, the growth in experiment [13] was 75.2%; in [14], 73.8%; in experiment [15], 63.9%; in [16], 64%; in experiment [17], 9.25% (active); in experiment [18], 68.5%. In addition, the values for the growth in [19] and in experiment [20] were 65% and 78.4%, respectively.
Regarding `C=C1CC[C@@H]2[C@](C)(COC(C)=O)[C@H](OC(C)=O)CC[C@@]2(C)[C@@H]1CC(Nc1ccc(S(=O)(=O)NC(C)=O)cc1)C1=CCOC1=O` (stereo not given in full), the growth in experiment [1] is 0.37% (active); in experiment [2], 4.81% (active); in experiment [3] it was -43.6% (active); in [4], -38.7% (active); in experiment [5] it was -75.8% (active); in experiment [6], 6.72% (active). The growth is 58.4% in experiment [7]; -76.7% (active) in experiment [8]; -10.6% (active) in experiment [9]; -35.1% (active) in [10]; -49.5% (active) in experiment [11]; -69.9% (active) in experiment [12]. In addition, the growth in [13] is 26.3%; in experiment [14] it was 23%; in experiment [15] it was -65.5% (active); in experiment [16], 0.695% (active); in experiment [17] it was 7.36% (active); in [18] it was -12.5% (active). Further, the growth was -85.8% (active) in [19] and -36.6% (active) in [20].
As to `O=S(=O)(NCCCNc1nccc(-c2c(-c3cccc(F)c3)nc3occn23)n1)c1ccc(F)cc1`, the growth in experiment [1] was 55.9%; in [2], 13%; in experiment [3], 43.6%; in experiment [4] it was 60.9%; in experiment [5], 63.6%; in [6], 44.5%. Besides, the growth in [7] was 89.5%; in [8], 87%; in experiment [9], 43.6%; in [10] it was 35.7%; in experiment [11], 58.3%; in experiment [12] it was 21.9%. The growth is 73.5% in experiment [13]; 84.9% in experiment [14]; 56.1% in [15]; 29.4% in [16]; 32.7% in [17]; 26.5% in [18]. Also, the growth was 44.7% in experiment [19] and 64.2% in experiment [20].
Turning to `Fc1ccc(Cn2cc(CSc3nc4ccccc4o3)nn2)cc1`, the growth in experiment [1] is 108%; in [2], 95.3%; in experiment [3], 107%; in [4], 97.1%; in experiment [5] it was 105%; in experiment [6], 95.4%. Besides, the growth in experiment [7] was 97%; in experiment [8], 100%; in experiment [9], 105%; in [10] it was 97%; in experiment [11], 104%; in [12] it was 99.8%. In addition, the growth was 92.2% in experiment [13]; 92.5% in [14]; 105% in [15]; 98.3% in experiment [16]; 110% in experiment [17]; 84.3% in [18]. In addition, the growth was 107% in experiment [19] and 98.9% in [20].
With `CCN1C(=O)N(CC)C2C1NC(=S)N2/N=C/c1ccc(OC)cc1` (stereo not given), the growth in experiment [1] was 78.5%; in experiment [2] it was 20.1%; in [3], 54.4%; in experiment [4], 69.5%; in [5] it was 59.8%; in experiment [6], 71.8%. In addition, the growth in experiment [7] is 42.1%; in experiment [8] it was 55.2%; in experiment [9] it was 61%; in [10] it was 29.9%; in experiment [11], 33.2%; in experiment [12], 8.46% (active). Besides, the growth in experiment [13] was 15.1%; in [14], 52.8%; in experiment [15], 40.3%; in [16] it was 55.9%; in experiment [17], 43.3%; in experiment [18], 38.5%. For the same compound, the growth in [19] was 49.2%; in [20], 71%.
